# Bioassay records as filed in PubChem BioAssay.
# Hits are enriched below; roughly 10% of the tested compounds scored in any of these assays.
# Pf growth 96h – inhibits malaria parasite growth, 96 h; P. falciparum luciferase reporter growth, 96 h; Potency, µM (titrated, usually from 28.7 µM), for inactives: top-dose activity change, negative = inhibition, most hits filed as inhibitors; 6.9% of 320,000 active; note: % is set by controls: 0 for no effect and ±100 for the full control effect
#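 Plates of compound plus infected erythrocytes (2% hematocrit, 0.05% parasitemia final) incubate 96 hours, 37 C, 5% CO2. Detection reagent added; reduced luminescence from the parasites' luciferase reporter flags inhibition.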
# Pf growth 48h – P. falciparum growth inhibition at 48 hours (one generation); P. falciparum luciferase growth in erythrocytes, 48 h; AID 504832; 5.9% of 310,000 active; Potency, µM (highest dose often 28.7 µM), without a hit: at the highest dose activity change, negative = inhibition, most hits filed as inhibitors; note: % is set by controls: 0 for no effect and ±100 for the full control effect
#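 Luciferase-expressing P. falciparum in infected erythrocytes (2% hematocrit, 0.1% parasitemia final) in RPMI 1640/0.5% Albumax were exposed to compound for 48 hours at 37 C, 5% CO2; growth read as luminescence.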
# SARS PLP yeast – blocks SARS-CoV papain-like protease in a yeast assay | S. cerevisiae expressing SARS-CoV PLpro, growth rescue | Potency, µM (highest dose often 32.9 µM), inactives show at the highest dose activity, positive = growth rescue, hits mostly activators | 0.19% of 330,000 active | AID 485353; calls by dose curve; note: 0% is about no effect; nearly all actives have a fitted effect of over 55% in size
# NS1 inh – blocks influenza NS1 protein function. 0.4% of 270,000 active. AID 2326. Potency, µM (series often up to 46.1 µM), without a hit: at the highest dose activity, positive = more growth; calls by dose curve; note: actives are rising curves; nearly all actives have a fitted effect of over 50% in size
#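 Compounds were scored for reversing the slow growth caused by influenza A NS1 in S. cerevisiae, measured by optical density at 600 nm. Assay medium contained 2% galactose at pH 6.0; NS1-free yeast of the same strain were the positive control.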
# * hit, by the source's call; u = inconclusive; x = no result shown; [ ] = dose if it differs, or a comment. Unless noted, calls come from the whole dose curve; as a rule, active = well fitted inhibition curve with a large enough effect; inconclusive = small, poorly fitted or top-dose-only effect, or another doubt; inactive = no such curve, though single readings can be large or run the other way. Potency is the fitted concentration of half-maximal effect.
SMILES,Pf growth 96h,Pf growth 48h,SARS PLP yeast,NS1 inh
CC(C)C[C@@]12C(=O)N(c3cccc(Cl)c3)C(=O)N1[C@H](c1ccc(F)cc1)[C@@H]1C(=O)N(C3CCCCC3)C(=O)[C@@H]12,u,4.1µM*,6%,x
COc1ccc(-c2cc(C(=O)OCC(=O)N3CCOCC3)c3ccccc3n2)cc1,x,x,-69%,x
COC(=O)c1scc(C)c1NC(=O)c1ccccc1F,13%,7%,-2%,-2%
O=C(NCC1CCCC(CNC(=O)Nc2ccc(Cl)cn2)C1)Nc1ccc(Cl)cn1 (stereo not drawn),u,u,0%,23%
COc1ccc(C(=O)Nc2cccc(NC(=O)c3ccc(OC)c(OC)c3)n2)cc1OC,-15%,10µM*,0%,-23%
COc1ccc(NC2c3ccccc3C(=O)N2Cc2ccc3c(c2)OCO3)cc1 (stereo not drawn),-20%,u,0%,2%
CN(C)CCCNCC(=O)Nc1ccc(Cl)cc1C(=O)c1ccccc1,-30%,3.7µM*,0%,-3%
COc1ccc(CNC(=O)CN2CCN(S(=O)(=O)c3cc(Br)ccc3Br)CC2)cc1OC,u,10µM*,-5%,x
O=C(CSc1nc(N2CCOCC2)nc(N2CCOCC2)n1)Nc1cccc(C(F)(F)F)c1,2.1µM*,11%,-7%,u
CCN(CC)c1ccc(S(=O)(=O)N2CCCCC2)cc1NC(=O)C1CSC2(C)CCC(=O)N12 (stereo not drawn),u,12µM*,2%,x
Cc1cccc(NS(=O)(=O)c2cccc(C(=O)NCC(c3ccco3)N(C)C)c2)c1 (stereo not drawn),-18%,u,-5%,x
C[C@@H]1CCC[C@H](C)N1,0%[12.8 µM],11%[12.8 µM],x,x
CNc1nc(Oc2ccc(C(=O)OC)cc2)nc(SC)n1,14%,10µM*,-16%,-1%
O=C(NCc1ccccc1)Nc1cccn(Cc2c(F)cccc2Cl)c1=O,-39%,-24%,1%,0%
O=C(CSCC(=O)NC1CC1)Nc1ccccc1,-13%,26%,4%,-8%
C/C(=N\OCC(=O)OCC(=O)NC(=O)c1ccc(OC(F)F)cc1)c1ccc2c(c1)OCO2,0%,14%,2%,x
CCOc1ccc2c(c1)OC(c1ccc(C)cc1)(C(F)(F)F)NC2=O (stereo not drawn),3.3µM*,1µM*,0%,17%
C/C(CC(=O)Nc1cccc2c1CCCC2)=N\NC(=O)c1cccc2ccccc12,13µM*,-6%,-11%,15%
O=C(COc1ccccc1)Nc1ccccc1N1CCN(c2ccc(F)cc2)CC1,-21%,-3%,-3%,-4%
C[n+]1ccc(C(=O)Nc2ccccc2Cl)cc1,13µM*,20%,u,-2%
Cc1c(-c2ccc(Cl)cc2Cl)nc2ccccc2c1C(=O)NCCN1CCOCC1,u,u,1%,-13%
CC(=O)Nc1cc(NC(C)=O)cc(-c2nc3ccccc3[nH]2)c1,10µM*,-19%,-1%,4%
O=C(CCN1CCCCCC1)c1ccccc1,u,24%,5%,9%
CCN(CC(=O)Nc1c(F)cccc1F)C(=O)c1ccccn1,5%,-17%,3%,x
O=C(NCCc1ccc(Cl)cc1)Nc1ccc(F)cc1,-1%,15µM*,-2%,-13%
SMILES,Pf growth 96h,Pf growth 48h,SARS PLP yeast,NS1 inh
COc1cc(C)cc(CN2CC=C(c3ccccc3)CC2)c1O,u,1.2µM*,-15%,x
O=C(Nc1ccc(F)cc1)N1CCN2C(=O)c3ccccc3C12c1ccccc1 (stereo not drawn),13µM*,x,1%,4%
CCOC(=O)CC1=NN(c2ccccc2)C(=O)C1,36%[5.75 µM],-10%,3%,8%
O=C(CSc1ccc2nnc(-c3cccnc3)n2n1)Nc1ccc(F)cc1F,25%,-4%,18%,7%
OC(CN1CCN(c2ccccn2)CC1)Cn1c2ccccc2c2ccccc21 (stereo not drawn),1.9µM*,u,-5%,-40%
O=C(O)c1ccc(S(=O)(=O)N(Cc2ccccc2)Cc2ccccc2)cc1,42%,11%,0%,-3%
O=C1CC(NS(=O)(=O)c2cccnc2)CN1c1cccc(F)c1 (stereo not drawn),13%,1%,-3%,x
Cc1onc(-c2ccccc2)c1-c1ccnn1S(=O)(=O)c1ccc(Cl)cc1,3.3µM*,u,-3%,-3%
COc1ccc(-c2cc(C(=O)NCc3ccco3)c3ccccc3n2)cc1,3.3µM*,u,-5%,-14%
Cc1ccc(NC(=O)Nc2cccn(Cc3c(F)cccc3Cl)c2=O)cc1,5.2µM*,-20%,0%,-2%
Cc1oc(-c2ccccc2F)nc1CS(=O)CC(=O)NCc1ccc(F)cc1 (stereo not drawn),2.9µM*,30%,27%,19%
O=C(CCCCn1c(=O)c2ccccc2n(CC(=O)Nc2ccc(F)cc2)c1=O)NCc1ccco1,u,12µM*,4%,4%
CCCCN1C(=O)Cc2c1nc(N)c1c(N)nc(N(CCC)CCC)c(C#N)c21,4.1µM*,4.7µM*,0%,9%
COc1cc(CCN2C(=O)c3cccc4cccc(c34)C2=O)c(S(=O)(=O)N2CCC(C)CC2)cc1OC,u,6.6µM*,-11%,16%
CCCCC(CC)CNCC(O)c1ccccc1 (stereo not drawn),u,u,2%,x
CC(=O)Nc1ccc(OCC(=O)NCCc2ccc(Cl)cc2)cc1,13µM*,24%,u,-11%
COC(=O)C1CCN(c2ccc(Cl)nn2)CC1,u,1.5µM*,0%,2%
CN1N=C2c3ccccc3CCC2C1c1ccc(Cl)cc1 (stereo not drawn),1.5µM*,u,0%,0%
O=C(NCCc1ccc(F)cc1)C1CCN(C(=O)Nc2ccccc2)CC1,u,u,0%,x
COc1ccccc1NC(=O)C1CCCN1C(=O)Nc1ccc(F)cc1 (stereo not drawn),-19%,-6%,-2%,13%
Cc1[nH][nH]c(=O)c1C(c1ccccc1[N+](=O)[O-])C(C#N)C#N (stereo not drawn),13µM*,-5%,-1%,x
O=c1cc(CN2CCC(Cc3ccccc3)CC2)nc2sccn12,u,1%,0%,x
CCCCCC[N+](C)(C)CCSSCC[N+](C)(C)CCCCCC,-1%,-1%,-1%,-5%
O=C(COC(=O)C1(c2ccc(F)cc2)CCCC1)N1CCc2ccccc21,u,u,-4%,5%
CCOC(=O)CCC(NC(=O)CCCC(=O)NC(CCC(=O)OCC)C(=O)OCC)C(=O)OCC (stereo not drawn),-5%,2%,4%,-1%
Nc1ccc(N=Nc2ccccc2)c(N)n1,50%,111%,-5%,-11%
CCOC(=O)C1=C(COC(=O)c2ccccc2[N+](=O)[O-])NC(=O)NC1C (stereo not drawn),19%,-16%,0%,x
CCCCNS(=O)(=O)c1ccc(OCC(=O)N2CCN(Cc3ccc4c(c3)OCO4)CC2)cc1,10µM*,u,4%,-17%
COc1cccc2cc(C(=O)NCCc3ccccc3)oc12,32%,8.3µM*,6%,3%
Cc1ccc(C)c(N2N=C(C(=O)OCc3nnc(-c4ccccc4)o3)CCC2=O)c1,16%,-3%,2%,x
